The values that follow come from PubChem BioAssay.

Experiment [1] is described as follows: hESC survival regulators, cell-based (AID 493140).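 Also: cells exposed to compounds for four days before counting.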 The conditions noted are these: human embryonic stem cell survival screen; stronger effect = higher value.
The nature of experiment [2]: survival rescue of mitochondrial mutant cells in low glucose, primary screen, MELAS cybrids, Rieske KO mouse fibroblasts, CellTiter-Glo (AID 1508586;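 active = mean z-score across replicates of 1.96 or higher in either the MELAS or the Rieske mutant cell line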;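 also: z relative to plate mean and SD of compound and empty wells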).
The target in experiment [3] is NAD(+) hydrolase SARM1 (Homo sapiens) (UniProt Q6SZW1). The experiment in a line: SARM1 TIR NADase inhibitors, cell lysate, NAD-Glo luminescence (AID 1508614;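 active = compound whose remaining NAD level is above about 45 nM, limit read from the data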;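 also: higher remaining NAD means stronger inhibition of SARM1 NADase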). Particulars: SAM-TIR HEK293T lysate NADase, at 1 µM, stronger effect = higher value.
A short description of experiment [4]: LFS_MB_P medulloblastoma growth inhibition, cell-based, chromothripsis tumors, cisplatin or BGB combos (AID 1671449; in the data active = inhibition above about 80%;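 also: cells exposed for 96 hours; 0% = vehicle DMSO and 100% = killing by high DMSO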). Particulars: LFS_MB_P medulloblastoma cells.
A short description of experiment [5]: HDN33 neuroblastoma growth inhibition, cell-based, chromothripsis tumors, cisplatin or BGB combos (AID 1671450; in the data active = inhibition above about 80%;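 also: cells exposed to compound for four days; 0% = vehicle DMSO and 100% = cell killing by high DMSO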). Particulars: HDN33 neuroblastoma cells, stronger effect = higher value.
Experiment [6] in a line: ICB984 medulloblastoma cell growth inhibition, synergistic combos for chromothripsis tumors, cisplatin or BGB combos (AID 1671451).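 Also: cells exposed for 96 hours before readout; 0% = vehicle DMSO and 100% = killing by high DMSO.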 Particulars: ICB984 medulloblastoma cells, drug combinations, stronger effect = higher value.
Experiment [7] can be described thus: HTB85 osteosarcoma cell growth inhibition, synergistic combos for chromothripsis tumors, BGB or cisplatin IC20 combos (AID 1671453; in the data active = inhibition above about 80%;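 also: cells exposed for 96 hours before readout; 0% = vehicle DMSO and 100% = high DMSO killing control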). The conditions noted are these: HTB85 osteosarcoma cells, drug combinations, stronger effect = higher value.
A short description of experiment [8]: MDA-MB-436 breast carcinoma cell growth inhibition, synergistic combos for chromothripsis tumors, BGB or cisplatin combos (AID 1671458).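 Also: cells exposed for 96 hours; 0% = vehicle DMSO and 100% = killing by high DMSO.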 The conditions noted are these: MDA-MB-436 breast carcinoma growth inhibition, drug combinations, stronger effect = higher value.
Experiment [9] is described as follows: growth inhibition of BT084 medulloblastoma cells, cell-based, ICGC_MB145, cisplatin and BGB IC40 combos (AID 1671461; in the data active = inhibition above about 80%;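 also: cells exposed to drugs for 96 hours; 0% = vehicle DMSO and 100% = high DMSO full killing control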). Particulars: drug combinations, stronger effect = higher value.
The nature of experiment [10]: growth inhibition of RCMB18 medulloblastoma cells, cell-based, cisplatin and BGB IC40 combos (AID 1671462; in the data active = inhibition above about 80%;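 also: cells exposed to compound for four days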). The conditions noted are these: stronger effect = higher value.
The nature of experiment [11]: growth inhibition of CRL1545 osteosarcoma cells, cell-based, cisplatin and BGB IC20 combos (AID 1671464; in the data active = inhibition above about 80%;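 also: cells exposed to compound for 96 hours before readout; 0% = vehicle DMSO and 100% = high DMSO killing control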). Particulars: stronger effect = higher value.
Experiment [12] in a line: circadian clock period modulators, cell-based, LOPAC library, luminescence reporter (AID 2774).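 Also: values are relative to mean of DMSO wells on each plate.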 Particulars: circadian reporter cells, at 7 µM, actives lie on both sides.
The subject of experiment [13] is Hepatitis C virus NS3 helicase. The experiment in a line: HCV NS3 helicase inhibitors, primary screen, biochemical, fluorescence polarization, LOPAC1280 library (AID 687035; in the data active = inhibition above about 37%). Particulars: Purified HCV NS3 helicase, Cy5-dT15 ssDNA binding fluorescence polarization; stronger effect = higher value; concentration not given here.
The nature of experiment [14]: Cy5 fluorescence quenching or enhancement artefacts, artefact control for HCV NS3 helicase inhibitor project, biochemical, LOPAC1280 (AID 687037). Particulars: Cy5-DNA-NS3h complex fluorescence interference counterscreen. (In general: Counterscreens check selectivity or assay interference.)
The test system of experiment [15] is Aerobactin synthetase IucA (Klebsiella pneumoniae). Description: IucA aerobactin synthetase inhibitors, biochemical, Tocris library, absorbance (AID 1345561).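 Also: 100% = enzyme without compound and 0% = no enzyme.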 Particulars: purified IucA enzyme assay, absorbance (OD) read-out; stronger effect = lower value;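 tested at 8 µM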.
A short description of experiment [16]: phospholipid biosynthesis inhibitors in animal cells, primary screen, cell-based, LOPAC library, screen 4 (AID 1347384). The conditions noted are these: phospholipid biosynthesis inhibition screen, at 10 µM.
Experiment [17] is described as follows: growth inhibition of DIPG glioma cells, dose response, cell-based, SU-DIPG-XVII, MIPE5.0, CellTiter-Glo, qHTS (AID 1347060; cut-off not given, nearly all actives have AC50 up to about 26 µM). Particulars: SU-DIPG-XVII viability, CellTiter-Glo ATP luminescence. Background: Cellular ATP, detected with luciferase, serves as a proxy for viable cell number.
A short description of experiment [18]: growth inhibition of DIPG glioma cells, dose response, cell-based, JHH-DIPG-1, MIPE4.0, CellTiter-Glo, qHTS (AID 1347062; cut-off not given, nearly all actives have AC50 up to about 27 µM;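 also: cells exposed to compound for two days before readout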). The conditions noted are these: JHH-DIPG-1 viability, CellTiter-Glo ATP luminescence.
Experiment [19] in a line: viability loss in pontine glioma line – cell-based, SU-DIPG-XXV, MIPE5.0, CellTiter-Glo, qHTS, dose response (AID 1347065; cut-off not given, nearly all actives have AC50 up to about 26 µM;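 also: cells exposed to compound for 48 hours before ATP readout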). The conditions noted are these: CellTiter-Glo ATP luminescence.
Experiment [20] in a line: SU-DIPG-XXV glioma cell viability, MIPE5.0 library, qHTS (AID 1347068; cut-off not given, nearly all actives have IC50 up to about 30 µM). Background: Quantitative high-throughput screening tests each substance at several concentrations.
[21] abbreviates: MELAS cybrid survival, CellTiter-Glo 48 h, stronger effect = higher value.
[22] abbreviates: Rieske KO mouse fibroblast survival, CellTiter-Glo 72 h.
Where [23] appears, read: measured here: with BGB IC20 combination, at 0.5 µM.
Where [24] appears, read: measured here: with cisplatin IC20 combination, at 0.5 µM.

Several values for one entry are separate records, joined by “and”; a condition that tells them apart may be missing. Equal values may be shown once. Inconclusive results are not listed. Activity calls are given as the source filed them. Unless noted, no rule for the calls is given here.

Chain of NAD(+) hydrolase SARM1 (Homo sapiens) (Q6SZW1 whole entry, looked up): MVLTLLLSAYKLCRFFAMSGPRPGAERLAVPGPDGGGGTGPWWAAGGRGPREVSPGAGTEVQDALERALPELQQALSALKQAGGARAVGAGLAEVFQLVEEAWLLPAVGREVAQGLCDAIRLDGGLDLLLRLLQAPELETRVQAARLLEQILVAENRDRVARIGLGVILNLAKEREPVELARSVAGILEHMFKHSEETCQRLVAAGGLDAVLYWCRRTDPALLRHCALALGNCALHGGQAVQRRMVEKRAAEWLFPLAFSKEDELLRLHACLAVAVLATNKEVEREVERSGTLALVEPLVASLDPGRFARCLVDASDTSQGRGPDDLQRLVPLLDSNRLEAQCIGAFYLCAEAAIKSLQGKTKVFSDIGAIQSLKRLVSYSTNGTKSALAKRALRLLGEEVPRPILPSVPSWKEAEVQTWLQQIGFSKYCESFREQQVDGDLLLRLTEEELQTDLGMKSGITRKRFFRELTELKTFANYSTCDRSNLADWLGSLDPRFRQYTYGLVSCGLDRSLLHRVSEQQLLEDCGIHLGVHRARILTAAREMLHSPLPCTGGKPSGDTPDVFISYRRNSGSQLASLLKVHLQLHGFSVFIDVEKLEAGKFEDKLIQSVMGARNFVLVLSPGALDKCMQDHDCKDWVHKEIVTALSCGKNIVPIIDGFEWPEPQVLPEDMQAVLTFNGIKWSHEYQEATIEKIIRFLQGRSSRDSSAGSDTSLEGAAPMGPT

On to `CC(C)N=c1cc2n(-c3ccc(Cl)cc3)c3ccccc3nc-2cc1Nc1ccc(Cl)cc1`, for which, in [1], the survival is 11.8 (inactive). Further, the z-score in [2] (setting [21]) is -0.332 (inactive) and -3.07 (inactive); in experiment [2] (setting [22]) it was 0.691 and -0.422. For the same compound, in experiment [3], the remaining NAD was 10 nM (inactive). The inhibition (as a rule, the relative decrease from the control value, in per cent) is -31% (inactive) in [4] (at 0.5 µM, stronger effect = higher value); 13.3% in experiment [4] (measured here: combination with BGB IC20, at 0.005 µM); -22.3% in experiment [4] (measured here: combination with BGB IC40, at 0.005 µM); -8.73% in experiment [4] (measured here: combination with BGB IC40, at 0.05 µM); -48.5% in [4] (measured here: combination with cisplatin, at 0.5 µM, stronger effect = higher value); 8.75% in [4] (measured here: combination with cisplatin, at 5 µM, stronger effect = higher value). Further, the inhibition in experiment [5] (BGB combo, at 5 µM) was -36.1%; in experiment [5] (at 0.5 µM), -26.4% (inactive); in experiment [5] (cisplatin combo, at 5 µM) it was -41.4%; in [5] (setting [23]), -15.2%; in experiment [5] (setting [24]), -29%; in [5] (single agent, at 5 µM), -25%. For the same compound, the inhibition in experiment [6] (BGB IC20 combo, at 0.005 µM) was -28.4%; in [6] (BGB IC40 combo, at 0.005 µM), 4.64%; in experiment [6] (BGB IC40 combo, at 0.05 µM), -16%; in experiment [6] (at 0.5 µM), -34.9% (inactive); in experiment [6] (cisplatin combo, at 0.05 µM) it was -16%; in experiment [6] (cisplatin combo, at 0.5 µM) it was -47.3%. Moreover, the inhibition in experiment [6] (cisplatin combo, at 5 µM) is -19.4%; in [6] (measured here: 5 uM single agent, at 5 µM), 1.51%; in experiment [7] (at 0.5 µM), -37.4% (inactive); in experiment [7] (measured here: with BGB IC20, at 0.5 µM), -54.6%; in experiment [7] (measured here: with BGB IC20, at 5 µM) it was -21.7%; in experiment [7] (measured here: with cisplatin IC20, at 0.5 µM), -36%. In addition, the inhibition in experiment [7] (measured here: with cisplatin IC20, at 5 µM) is -38.1%; in experiment [7] (single agent, at 5 µM) it was -29.1%; in [8] (at 0.5 µM), -2.64% (inactive); in experiment [8] (measured here: BGB combination, at 0.5 µM), -2.65%; in experiment [8] (measured here: BGB combination, at 5 µM) it was -11.8%; in experiment [8] (measured here: cisplatin combination, at 0.5 µM), -12.6%. The inhibition was 0.559% in [8] (measured here: cisplatin combination, at 5 µM); -8.65% (inactive) in [9] (at 0.5 µM); -22.2% in experiment [9] (cisplatin combination, at 0.5 µM); -55.6% in experiment [9] (cisplatin combination, at 5 µM); 17% in [9] (measured here: BGB IC40 combination 0.05 uM, at 0.05 µM); -11.5% in [9] (single agent, at 5 µM). In addition, the inhibition was -9.43% (inactive) in experiment [10] (at 0.5 µM); -32.6% in experiment [10] (cisplatin combo, at 5 µM); -2.04% in experiment [10] (measured here: BGB IC40 combination, at 0.05 µM); -6.22% in [10] (measured here: combination with cisplatin, at 0.5 µM); -9.57% in [10] (single agent, at 5 µM); -22.8% (inactive) in experiment [11] (at 0.5 µM). Besides, the inhibition in experiment [11] (setting [23]) was -40.5%; in [11] (setting [24]), -13.9%; in [11] (single agent, at 0.05 µM), -3.12%; in experiment [11] (single agent, at 5 µM) it was -18.2%.

With `Nc1nc2ccc(Cl)cc2c2nc(-c3ccco3)nn12`, the period change in [12] is 0.275 h (inactive). For the same compound, in [13], the inhibition was -2% (inactive). Moreover, the fluorescence ratio (interference) in [14] is 1 (inactive). In addition, in [15], the remaining activity (commonly the signal under treatment as a percentage of the control signal) was 120% (inactive). Moreover, in experiment [16], the compound was called inactive.

In the case of `CC(=O)SCC(Cc1ccccc1)C(=O)NCC(=O)OCc1ccccc1` (centres undefined), the survival in [1] was 6.5 (inactive). The compound was classed as inactive in experiment [17], in experiment [19] and in [20]. Also, the half-maximal activity concentration (AC50) – broadly, the concentration at which the activity in the assay is half-maximal – in [18] was 469 nM (active). Further, the z-score was -0.406 (inactive) and 0.283 (inactive) and 0.224 (inactive) in experiment [2] (setting [21]); 0.561 and 0.494 and -0.589 in experiment [2] (setting [22]). The remaining NAD in [3] is 10 nM (inactive).

Consider `CC[C@@H]1C(=O)OC[C@@H]1Cc1cncn1C`, for which the remaining activity in [15] is 110% (inactive).
